These results are taken from PubChem BioAssay (NCI).

Compounds without any hit were thinned out: in the full panel of roughly 83,000, 20% have a hit.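 The endpoint reported here, percent growth, reads 100 for growth as untreated, 0 for no net growth and -100 for all cells dead.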 Unmarked numbers belong to inactive results. Activity calls are given as the source filed them. How the source made its calls: active means growth percent below 10; inactive means the rest.

Among the test systems are NCI-H23 lung; NCI-H226 lung; NCI-H322M lung; HOP-62 NSCLC; NCI-H460 lung; HOP-92 NSCLC; NCI-H522 lung; A549/ATCC NSCLC; 786-0 renal; COLO 205 colon.
What all share (test): NCI-60 one-dose screen, 48 h (100 = growth as untreated, 0 = no growth, -100 = all killed)
What all share (details): 10 µM

In the case of `CCCn1c(=O)c2c(nc(-c3cccc(OCCCCl)c3)n2C)n(CCC)c1=O`, the growth in the assay on NCI-H23 lung was 59.1%; in the assay with NCI-H226 lung, 16.5%; with NCI-H322M lung it was 41%; with HOP-62 NSCLC it was -18.3% (active); with NCI-H460 lung, 24.4%; in the assay on HOP-92 NSCLC, -1.14% (active). For the same compound, the growth in the assay with NCI-H522 lung was 83.2%; in the assay with A549/ATCC NSCLC, 28.3%; in the assay with 786-0 renal, 23.9%; in the assay on COLO 205 colon, 65.8%.
On to `COc1cc(/C=C/C(=O)c2cc(-c3ccccc3)ccc2O)cc(OC)c1OC`, for which the growth with NCI-H23 lung was 66.3%; with NCI-H226 lung, 93.4%; in the assay with NCI-H322M lung it was 86.1%; with HOP-62 NSCLC it was 83.8%; in the assay with NCI-H460 lung, 67.6%; with HOP-92 NSCLC it was 61.3%. For the same compound, the growth in the assay with NCI-H522 lung is 54.9%; in the assay on A549/ATCC NSCLC it was 85%; in the assay with 786-0 renal, 94%; in the assay with COLO 205 colon it was 91.5%.
As to `O=C(Nc1cccc([N+](=O)[O-])c1)NN1CCCCCC1`, the growth in the assay on NCI-H23 lung was 105%; in the assay with NCI-H226 lung, 95.7%; in the assay with NCI-H322M lung it was 111%; in the assay on HOP-62 NSCLC, 111%; with NCI-H460 lung, 91.2%; with HOP-92 NSCLC, 80.8%. Besides, the growth with NCI-H522 lung was 90%; with A549/ATCC NSCLC it was 87%; in the assay with 786-0 renal, 96.3%; with COLO 205 colon, 104%.
Take `O=c1[nH]c(=O)n(C2C[C@@H](O)[C@@H](CO)O2)cc1F` (stereo not given in full): the growth is 15.9% in the assay with NCI-H23 lung; 50.4% with NCI-H226 lung; 57.6% in the assay on NCI-H322M lung; 27.7% with HOP-62 NSCLC; 6.58% (active) in the assay on NCI-H460 lung; 38.9% in the assay on HOP-92 NSCLC. Moreover, the growth in the assay on NCI-H522 lung was 20.1%; with A549/ATCC NSCLC, 22.2%; with 786-0 renal it was 8.75% (active); with COLO 205 colon it was 36.7%.
In the case of `CC(=O)Nc1nc(C)c(C(=O)NNC=O)s1`, the growth with NCI-H23 lung was 97.4%; with NCI-H226 lung, 92.7%; in the assay with NCI-H322M lung, 155%; in the assay with HOP-62 NSCLC, 111%; in the assay with NCI-H460 lung it was 105%; with HOP-92 NSCLC, 67.2%. In addition, the growth in the assay on NCI-H522 lung was 99.5%; with A549/ATCC NSCLC, 107%; in the assay with 786-0 renal, 118%; in the assay with COLO 205 colon, 128%.
For `COc1ccc2oc(=O)cc(C(c3ccc[nH]3)c3ccc[nH]3)c2c1`, the growth is 26% in the assay on NCI-H23 lung; 7.92% (active) in the assay on NCI-H226 lung; 27.7% in the assay on NCI-H322M lung; 4.73% (active) in the assay on HOP-62 NSCLC; 4.57% (active) in the assay on NCI-H460 lung; 32.6% in the assay on HOP-92 NSCLC. Moreover, the growth is -23.1% (active) in the assay on NCI-H522 lung, -7.88% (active) in the assay with A549/ATCC NSCLC, 17.2% with 786-0 renal and -71.5% (active) in the assay with COLO 205 colon.
Consider `COC(=O)CCCCCCCCC(C)c1ccc(C(C)=O)cc1` (stereo not given), for which the growth is 99.9% in the assay with NCI-H23 lung; 104% in the assay on NCI-H226 lung; 121% in the assay with NCI-H322M lung; 100% in the assay on HOP-62 NSCLC; 108% in the assay with NCI-H460 lung; 113% with HOP-92 NSCLC. The growth in the assay on NCI-H522 lung is 101%; in the assay on A549/ATCC NSCLC, 105%; in the assay on 786-0 renal, 102%; with COLO 205 colon it was 114%.
For `CCN(CC)CCn1c(=N)n(CC(O)c2ccc(Cl)c(Cl)c2)c2ccccc21` (stereo not given), the growth is 91.2% in the assay with NCI-H23 lung; 92.2% with NCI-H226 lung; 99.5% in the assay on NCI-H322M lung; 85.3% with HOP-62 NSCLC; 104% with NCI-H460 lung; 58.1% in the assay on HOP-92 NSCLC. Moreover, the growth is 45% in the assay on NCI-H522 lung, 89.6% with A549/ATCC NSCLC, 79.9% in the assay with 786-0 renal and 18.5% with COLO 205 colon.
Consider `Cc1nc(Nc2nc3ccccc3o2)nc(-c2cccc([N+](=O)[O-])c2)c1C(=O)Nc1ccc(F)c(Cl)c1`, for which the growth is 0.258% (active) in the assay with NCI-H23 lung; 10.3% in the assay on NCI-H226 lung; 24.9% in the assay on NCI-H322M lung; 16% in the assay on HOP-62 NSCLC; 2.04% (active) with NCI-H460 lung; -38.9% (active) in the assay on HOP-92 NSCLC. Besides, the growth with NCI-H522 lung is -20.5% (active); in the assay on A549/ATCC NSCLC, 5.85% (active); in the assay with 786-0 renal, 18.4%; in the assay on COLO 205 colon, 9.63% (active).
For `CC(=O)c1c(O)cc2c3c1OC(C)(C)C1CCC(C)(CC31)O2` (stereo not given), the growth is 100% in the assay with NCI-H23 lung; 85.8% with NCI-H226 lung; 98% with NCI-H322M lung; 106% in the assay on HOP-62 NSCLC; 108% in the assay with NCI-H460 lung; 92% in the assay with HOP-92 NSCLC. Also, the growth is 102% with NCI-H522 lung, 98.1% with A549/ATCC NSCLC, 104% in the assay with 786-0 renal and 92.3% in the assay with COLO 205 colon.
Turning to `CCOc1cc(Br)c(C(C)NC(=O)c2cccc(OC)c2)cc1OCC` (stereo not given), the growth in the assay with NCI-H23 lung is 79.7%; with NCI-H226 lung, 89.2%; in the assay with NCI-H322M lung, 94.3%; with HOP-62 NSCLC it was 87.3%; in the assay on NCI-H460 lung it was 78.1%; in the assay on HOP-92 NSCLC, 8.9% (active). Moreover, the growth in the assay on NCI-H522 lung was 83.6%; in the assay on A549/ATCC NSCLC, 76.6%; with 786-0 renal it was 68.1%; in the assay with COLO 205 colon it was 23.8%.
As for `COc1ccc(/C=C(\c2cc(OC)c(OC)c(OC)c2)c2nnc(-c3cccs3)o2)cc1`, the growth in the assay with NCI-H23 lung is 76.1%; in the assay with NCI-H226 lung, 92.5%; with NCI-H322M lung it was 82.7%; with HOP-62 NSCLC, 41.3%; with NCI-H460 lung it was 72.7%; in the assay with HOP-92 NSCLC it was 34.8%. Further, the growth is 43.7% in the assay with NCI-H522 lung, 77.5% in the assay with A549/ATCC NSCLC, 48.9% in the assay on 786-0 renal and 112% with COLO 205 colon.
As for `CN(C)c1ccc2c(c1)OC(N)=C(C#N)C2c1ccc2c(c1)CCCN2C` (stereo not given), the growth in the assay with NCI-H23 lung is 33.3%; in the assay on NCI-H226 lung, 37.3%; in the assay with NCI-H322M lung, 52.3%; in the assay with HOP-62 NSCLC, 31.7%; in the assay on NCI-H460 lung it was 12.4%; in the assay with HOP-92 NSCLC, 47.1%. The growth is -26.4% (active) with NCI-H522 lung, 27.5% in the assay with A549/ATCC NSCLC, 43.7% with 786-0 renal and -10.2% (active) in the assay on COLO 205 colon.
On to `c1ccc(CNc2nc(Nc3ccc(-c4nc5ccccc5[nH]4)cc3)c3cn[nH]c3n2)cc1`, for which the growth in the assay on NCI-H23 lung is 14.5%; in the assay with NCI-H226 lung, 39.6%; in the assay with NCI-H322M lung, 28.6%; in the assay on HOP-62 NSCLC it was -17.4% (active); in the assay on NCI-H460 lung, 4.06% (active); in the assay on HOP-92 NSCLC it was 14.7%. Further, the growth in the assay on NCI-H522 lung was -45.7% (active); in the assay on A549/ATCC NSCLC, 4.29% (active); with 786-0 renal, -78.4% (active); in the assay with COLO 205 colon, -60.1% (active).
